The target in experiment [1] is T1, Aspartate--tRNA(Asp/Asn) ligase (Mycobacterium tuberculosis (strain ATCC 25618 / H37Rv)) (UniProt P9WFW3). Further: in the data most compounds retested in dose-response had high values.
T1 sequence (whole entry): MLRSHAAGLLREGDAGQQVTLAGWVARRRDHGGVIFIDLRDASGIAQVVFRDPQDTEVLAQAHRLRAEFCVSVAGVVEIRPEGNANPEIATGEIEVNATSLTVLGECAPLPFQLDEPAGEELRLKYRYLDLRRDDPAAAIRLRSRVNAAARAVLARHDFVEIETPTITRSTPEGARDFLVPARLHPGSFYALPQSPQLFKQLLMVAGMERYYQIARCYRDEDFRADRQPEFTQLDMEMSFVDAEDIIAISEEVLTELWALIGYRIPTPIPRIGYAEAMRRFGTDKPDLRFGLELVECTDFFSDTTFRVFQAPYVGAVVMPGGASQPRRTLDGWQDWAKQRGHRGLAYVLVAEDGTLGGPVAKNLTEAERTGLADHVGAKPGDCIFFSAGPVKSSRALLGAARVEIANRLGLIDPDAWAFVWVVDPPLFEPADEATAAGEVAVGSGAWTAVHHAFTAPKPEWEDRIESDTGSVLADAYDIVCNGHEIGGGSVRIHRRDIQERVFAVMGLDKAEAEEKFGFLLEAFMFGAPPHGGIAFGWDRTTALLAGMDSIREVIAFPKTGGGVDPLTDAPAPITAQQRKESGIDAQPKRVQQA
Nature of the experiment: Assay for Asp RNA synthetase-1 from Mycobacterium tuberculosis. On the set-up: scale not given: direction of the effect not stated beside the values. Conditions: 30 µM. Format: functional.

Experiment [2] concerns the target Shiga toxin 2 (Escherichia coli O157:H7) (UniProt P09385+P09386). Nature of the experiment: E. coli 0.157:H7 Shiga Toxin SOP - stx2 screening assay. Format: functional. To be noted: 30 µM. The arrangement: scale not given: direction of the effect not stated beside the values.

The structures appear in SMILES notation.

On to `CC(=O)NC1CCCN(C(=O)NCc2cccnc2-n2cccn2)C1` (stereo unspecified), for which the Percent Effect in experiment [1] is -3.6%; in experiment [2], -14.7%.
Turning to `CC(C)c1nccn1C1CCCN(C(=O)c2ccc3c(c2)OCO3)C1` (stereo unspecified), the Percent Effect in experiment [1] was -0.317%; in experiment [2], 10.5%.
For the compound `Cc1c[nH]nc1C1CCN(S(=O)(=O)N(C)C)CC1`, the Percent Effect in experiment [1] was 2.31%; in experiment [2], -2.83%.
In the case of `Cn1cccc1-c1cc(C(=O)N2CCCC2c2cccnc2)[nH]n1` (stereo unspecified), the Percent Effect is 2.57% in experiment [1] and 4.82% in experiment [2].
For `Cc1cccc(C2(CNC(=O)CCN3C(=O)CCC3=O)CCCC2)c1`, the Percent Effect is -4.05% in experiment [1] and 9.87% in experiment [2].
Regarding `COCCNS(=O)(=O)c1cccc2c1CN(C(=O)c1ccccc1)CC2`, the Percent Effect in experiment [1] is -2.79%; in experiment [2], -27.5%.
For `Cn1ccnc1CN1CCN(CC(O)c2ccco2)CC1` (stereo unspecified), in that order: 4.07% and 20%.
The like results for `O=C(NCCN1CCc2ccccc2C1)c1scnc1Cl` were, in that order, 1.6% and -3.31%.
`Cc1ccc(C(NC(=O)CC2CCN(C(C)C)CC2)C(=O)O)cc1` (stereo unspecified): the values for the Percent Effect in experiment [1] and in experiment [2] were -0.279% and 10.7%, respectively.
Turning to `c1cc(CNCC2OCCc3cn(CC4CCOCC4)nc32)ccn1` (stereo unspecified), the figures for the Percent Effect in experiment [1] and in experiment [2] were 4.2% and -5.21%, respectively.
For `CC(C)c1ncncc1C(=O)NCCN1CCCS1(=O)=O`, in that order: -2.86% and 6.66%.
For `Cc1csc2nc3n(c(=O)c12)CCN(C(=O)c1ccncc1)CC3`, in that order: -3.92% and 3.14%.
As for `Cc1nc([C@@H]2C[C@@H]3CCN(C(=O)Cc4ccsc4)C[C@H]3O2)no1`, the figures for the Percent Effect in experiment [1] and in experiment [2] were -2.49% and 2.89%, respectively.
For `CC1=N[C@@]2(CC[C@@H]3CN(S(=O)(=O)CC(C)C)C[C@@H]32)C(=O)N1CC(C)C`, in that order: -0.749% and 9.05%.
For the compound `COc1ccccc1CN1CCC2(CC1)CC(Oc1ccccn1)CO2` (stereo unspecified), the values for the Percent Effect in experiment [1] and in experiment [2] were 1.6% and -0.702%, respectively.
As to `CCn1ccnc1CN1CCC(CNC(=O)c2ccc(C)nc2)C1` (stereo unspecified), the Percent Effect was -0.565% in experiment [1] and -34.1% in experiment [2].
For `CC(=O)N1CCN(C(=O)CCOc2ccc(C(C)C)cc2)CC1`, the Percent Effect in experiment [1] was -2.21%; in experiment [2], 38.9%.
As to `CCOc1cc(CN(C)CCOC)ccc1OC(F)F`, the Percent Effect in experiment [1] was -3.33%; in experiment [2] it was -67.7%.
Take `CC(C)NC(=O)C1CN(C(N)=O)Cc2ccnn2C1` (stereo unspecified): the Percent Effect in experiment [1] is -3.46%; in experiment [2], -5.82%.
`CC[C@H](C)[C@H](NC(=O)c1ccccc1-n1cnnn1)C(=O)OC`: the Percent Effect in experiment [1] was 3.95%; in experiment [2], -29.9%.
The like results for `CC(C)c1nc(CC(=O)N2CCCC(n3cncn3)C2)cs1` (stereo unspecified) were, in that order, -4.06% and -31%.
For `CO[C@H]1CCN(S(=O)(=O)c2cn(C)cn2)[C@H]1Cc1cccnc1`, the Percent Effect in experiment [1] was -0.175%; in experiment [2], -10.2%.
In the case of `CC[C@H](C)Nc1nccc(-c2cnc3sc(C)c(C)n3c2=O)n1`, the Percent Effect in experiment [1] is 0.808%; in experiment [2] it was -27.1%.
The like results for `CC1CN(C(=O)NCCCn2cncn2)CCO1` (stereo unspecified) were, in that order, -7.24% and 31.5%.
Take `CCS(=O)(=O)N(C)C1CCN(C(=O)c2cccc(Cl)c2)CC1`: the Percent Effect in experiment [1] is -0.493%; in experiment [2], 14.8%.
On to `CC(=O)c1c(F)cccc1N1CCC(Cc2cccnc2)CC1`, for which the Percent Effect in experiment [1] was 0.661%; in experiment [2], -24.5%.
`Cc1nc(C2CCCN2CC(=O)NCCc2ccsc2)no1` (stereo unspecified): the Percent Effect is 1.22% in experiment [1] and -9.77% in experiment [2].
The like results for `O=C1CCC2(CCCN(C(=O)c3cscn3)C2)CN1CCc1c[nH]cn1` (stereo unspecified) were, in that order, 3.83% and -12.3%.
For `c1ccc2sc(N3CCOC(Cn4cccn4)C3)nc2c1` (stereo unspecified), in that order: 6.21% and 12.4%.
For `CN(C)C(=O)COC1COC2(CCN(S(C)(=O)=O)CC2)C1` (stereo unspecified), in that order: -4.11% and -11.5%.
In the case of `CN1CCC/C1=N\S(=O)(=O)c1ccc(NC(=O)c2cccs2)cc1`, the figures for the Percent Effect in experiment [1] and in experiment [2] were -0.972% and -166%, respectively.
Regarding `CCn1ncc2c1C(COC)CN(Cc1ccsc1)C2` (stereo unspecified), the figures for the Percent Effect in experiment [1] and in experiment [2] were -1.74% and -2.67%, respectively.
For the compound `COC(=O)C(C)(C)NC(=O)C1CC(=O)N(C)C1` (stereo unspecified), the Percent Effect in experiment [1] was -1.62%; in experiment [2], -22.5%.
With `Cn1cc(CN2CCCN(C(=O)c3cn4ccccc4n3)CC2)cn1`, the Percent Effect is 1.48% in experiment [1] and -25.9% in experiment [2].
The like results for `O=C(Nc1ccccn1)C1CC(=O)N(Cc2ccccn2)C1` (stereo unspecified) were, in that order, 2.43% and -18.5%.
Take `Cn1cccc1C(=O)Nc1cc(F)ccc1OCC1CCCO1` (stereo unspecified): the Percent Effect is -6.53% in experiment [1] and 22% in experiment [2].
Take `CCc1nc(C2CCCN(C(=O)c3ccc4c(c3)nnn4C)C2)no1` (stereo unspecified): the Percent Effect in experiment [1] was 4.32%; in experiment [2], -19.5%.
Regarding `c1sc(C2CCCC2)nc1CN1CCn2c(nnc2C2CC2)C1`, the Percent Effect came to 3.23% in experiment [1] and 27.9% in experiment [2].

For the origin of these results see ChEMBL document CHEMBL3988442, “University of Dundee, Small-Polar-MMV Screening Library” (2021).
